PLK1 PBD block: PLK1 (human) polo-box domain binding inhibition. P53350. Plk1 PBD binding of FITC phosphopeptide, fluorescence polarization. Potency, µM, actives largely listed as inhibitors. 2.8% of 360,000 active. AID 720504; further: series mostly up to about 57 µM; nearly all actives have a fitted effect of over 65% in size
Sfp PPTase inh: Sfp phosphopantetheinyl transferase inhibition | Biochemical Sfp PPTase activity, qHTS | Potency, µM, actives largely listed as inhibitors | 3.5% of 310,000 active;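 further: the enzyme is Sfp with the accession as filed and its product quenches rhodamine fluorescence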
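Reaction rates are the 30-min fluorescence difference (ex 525, em 598 nm) in wells containing 15 nM Sfp, 5 uM rhodamine-CoA and 12.5 uM BHQ-2-YbbR at pH 7.6 with 10 mM MgCl2.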
G9a block: G9a (human) methyltransferase inhibition; Potency, µM (titrated, usually from 102 µM), hits mostly inhibitors; G9a H3K9 monomethylation, AlphaScreen, 2 h; 8.8% of 350,000 active; Q96KQ7; further: nearly all actives have a fitted effect of over 75% in size
Target sequence (Q96KQ7 913-1193 limits assumed): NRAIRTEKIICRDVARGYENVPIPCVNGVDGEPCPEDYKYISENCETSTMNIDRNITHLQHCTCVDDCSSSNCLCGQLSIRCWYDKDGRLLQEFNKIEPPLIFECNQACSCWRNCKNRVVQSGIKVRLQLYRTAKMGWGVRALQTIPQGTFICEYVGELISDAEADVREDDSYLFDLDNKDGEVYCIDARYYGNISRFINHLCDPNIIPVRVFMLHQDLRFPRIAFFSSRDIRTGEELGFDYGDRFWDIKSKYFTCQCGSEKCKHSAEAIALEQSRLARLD
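G9a (20 nM) preincubated 15 min RT with compounds, then 500 nM biotinylated H3K9 peptide and 20 uM SAM added; 2 h RT reaction. Monomethyl-H3K9 product detected by AlphaScreen with anti-H3K9me1 antibody, streptavidin donor and anti-rabbit IgG acceptor beads.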
BAZ2B block: inhibitors of human BAZ2B bromodomain. 4.4% of 360,000 active. AID 504333. Potency, µM (highest dose often 114 µM), actives largely listed as inhibitors. AlphaScreen BAZ2B-H3K14Ac peptide displacement; further: nearly all actives have a fitted effect of over 60% in size
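Multi-concentration screen (max 110 uM) measuring displacement of acetylated histone H3 peptide from BAZ2B by AlphaScreen, using 50 nM protein, 50 nM peptide and 10 ug/mL streptavidin donor plus Ni-chelate acceptor beads.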
HP1b chromo inh: blocks HP1-beta chromodomain binding to methylated histone tails; P83916; 0.56% of 390,000 active; AlphaScreen HP1-beta / biotin-H3K9me3 peptide binding; Potency, µM (top dose mostly 114 µM), actives largely listed as inhibitors; AID 540317; further: nearly all actives have a fitted effect of over 70% in size
Target sequence (P83916 whole entry, looked up): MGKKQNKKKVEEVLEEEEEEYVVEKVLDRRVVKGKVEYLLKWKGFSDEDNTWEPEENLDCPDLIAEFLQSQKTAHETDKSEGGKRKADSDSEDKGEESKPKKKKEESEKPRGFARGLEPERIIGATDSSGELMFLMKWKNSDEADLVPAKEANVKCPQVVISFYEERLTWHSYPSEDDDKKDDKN
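HP1-beta protein (50 nM final) preincubated 30 min at room temperature with biotinylated H3(1-18)K9me3 peptide (50 nM) in PBS pH 7.4, 0.01% Tween-20, then compound added for 30 min. AlphaScreen streptavidin donor/nickel chelate acceptor beads (10 ug/mL final), 30 min dark, luminescence read.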
JMJD2A Tudor: blocks the human JMJD2A Tudor domain; O75164; AlphaScreen JMJD2A-Tudor / H3K4me3 peptide binding; Potency, µM (series often up to 114 µM), actives largely listed as inhibitors; 4.4% of 390,000 active; further: nearly all actives have a fitted effect of over 50% in size
Large screens that a line does not name were inactive. This is a sample that favours compounds with a hit; in the whole collection about 12% have one here. The call rests on the fitted dose curve; in most records, active means well fitted curve in the direction sought with a large enough effect; inconclusive means small, poorly fitted or top-dose-only effect, or another doubt; inactive means no such curve, though single readings can be large; an effect the other way counts as inactive or inconclusive.

CCN(CC)Cc1oc(-c2ccccc2)cc1C(=O)O	PLK1 PBD block inconclusive, JMJD2A Tudor 56µM (no result: G9a block)
CSc1cccc(NC(=O)CN(C)S(=O)(=O)c2ccc3c(c2)n(C)c(=O)c(=O)n3C)c1	G9a block 1µM (no result: PLK1 PBD block, Sfp PPTase inh)
Cc1ccc2cccc(NC(=O)C(C)Oc3ccc(Cl)cc3Cl)c2n1 (stereo unspecified)	none (no result: PLK1 PBD block, Sfp PPTase inh)
CO[C@@H]1COC(=O)C/C=C\[C@H](C)COC(=O)[C@H](C)NC(=O)C/C=C\[C@H]1C	none (no result: PLK1 PBD block, G9a block, BAZ2B block, HP1b chromo inh, JMJD2A Tudor)
C=CCc1c(C)nc(C)nc1N/N=C/c1ccccc1O	BAZ2B block 50µM, JMJD2A Tudor inconclusive
O=[N+]([O-])c1cccc(CN(CCO)Cc2ccccc2)c1	none (no result: G9a block)
C[C@@H](C(=O)NCc1ccco1)N1C(=O)N2CCc3c([nH]c4ccccc34)[C@@]2(C)C1=O	G9a block inconclusive, BAZ2B block 50µM
CN1CCc2c(sc3c2C(=O)NC(c2ccc(OC(=O)c4ccccc4)cc2)N3)C1 (stereo unspecified)	G9a block 13µM (no result: PLK1 PBD block, Sfp PPTase inh)
CN(C)S(=O)(=O)c1ccc(C(=O)OCC(=O)NCc2ccco2)cc1	G9a block 50µM, BAZ2B block 50µM
CC1=NN(c2ccccc2)C(=O)/C1=C\C=C1/N(C)c2ccccc2C1(C)C	G9a block 11.2µM, BAZ2B block 10µM, HP1b chromo inh inconclusive, JMJD2A Tudor 31.6µM
CCOC(=O)C1CCCN(C2=NC(=O)/C(=C/c3ccc(N(C)C)cc3)S2)C1 (stereo unspecified)	G9a block 40µM, BAZ2B block 45µM
CCOC(=O)c1sc(NC(=O)/C=C/c2ccc(F)cc2)nc1C	PLK1 PBD block 21µM, HP1b chromo inh inconclusive (no result: G9a block)
O=C(OCC1CCCO1)c1ccc2c(c1)N(Cc1ccccc1F)C(=O)c1ccccc1S2(=O)=O (stereo unspecified)	none (no result: PLK1 PBD block, Sfp PPTase inh)
CCn1nc(C)cc1-c1nnc(SCC(=O)Nc2ccccc2)n1CCCOC	none (no result: G9a block)
C[C@@H]1CCCCCCCCC(=O)OCCN(C(=O)OC(C)(C)C)[C@H](C)CCCCCCCCC(=O)OCCN(C(=O)OC(C)(C)C)[C@H](C)CCCCCCCCC(=O)OCCN1C(=O)OC(C)(C)C	none (no result: Sfp PPTase inh, G9a block, BAZ2B block)
COc1ccc(NS(=O)(=O)c2cc(NC(=O)c3cc(F)c(F)c(F)c3F)ccc2N2CCCC2)cc1	none (no result: G9a block)
COc1ccc2c(c1)CC/C(=C\c1ccc(C)o1)C2=O	Sfp PPTase inh 45µM, G9a block 50µM, BAZ2B block 45µM, HP1b chromo inh inconclusive, JMJD2A Tudor inconclusive
CCc1ccc(C(=O)c2cn(CC(=O)Nc3ccc4c(c3)OCO4)c3ccc(CC)cc3c2=O)cc1	G9a block inconclusive, BAZ2B block 79.4µM (no result: PLK1 PBD block, Sfp PPTase inh)
O=[N+]([O-])c1c(Nc2ccc(O)cc2)cc(Cl)c2nonc12	PLK1 PBD block 1.7µM, Sfp PPTase inh 50µM, G9a block 32µM, BAZ2B block inconclusive, JMJD2A Tudor inconclusive
COc1ccc(-c2cnc3c(NC(C)=O)cc(-c4ccccc4OC)cn23)cc1OC	none (no result: Sfp PPTase inh, G9a block, BAZ2B block, HP1b chromo inh, JMJD2A Tudor)
CN(C)CC#CCCCCCCC#CCN(C)C	G9a block inconclusive (no result: PLK1 PBD block, HP1b chromo inh, JMJD2A Tudor)
CCOc1cc(/C=C2\SC(N)=NC2=O)ccc1O	Sfp PPTase inh inconclusive, G9a block 56.2µM
CCN1C(C)=C(C(=O)OC)C(c2ccccc2)N2C(=O)[C@@]3(C(=O)OC)O[C@@]12C1C(=O)N(C)C(=O)C13 (stereo partly specified)	none (no result: PLK1 PBD block, G9a block, BAZ2B block, HP1b chromo inh, JMJD2A Tudor)
O=C1c2oc3ccccc3c(=O)c2C(c2ccc(Br)cc2)N1c1ccccn1 (stereo unspecified)	none (no result: PLK1 PBD block, Sfp PPTase inh)
O=C(C1=C(O)C(=O)N(CCN2CCOCC2)C1c1cccc(Br)c1)c1cccs1 (stereo unspecified)	G9a block 56µM
C[C@@H](C(=O)O)c1ccc(N2Cc3ccccc3C2=O)cc1	none (no result: PLK1 PBD block, BAZ2B block, HP1b chromo inh, JMJD2A Tudor)
COc1ccccc1Nc1nc2ccc(Cl)cc2nc1-n1nc(C)cc1C	none (no result: PLK1 PBD block, Sfp PPTase inh)
CCc1cc2c(=O)[nH]c(-c3ccccn3)nc2s1	BAZ2B block 28µM, JMJD2A Tudor 25µM
CC(=O)Nc1cccc(/C(C)=N/N2C(C)CCCC2C)c1 (stereo unspecified)	none
COc1cc(C)ccc1OCCOCCN(C)Cc1ccccc1	G9a block inconclusive, BAZ2B block inconclusive, HP1b chromo inh inconclusive, JMJD2A Tudor 3.16µM
Nn1c(=S)[nH]nc(Cc2ccc(O)cc2)c1=O	Sfp PPTase inh 16µM, G9a block inconclusive, BAZ2B block inconclusive
COc1ccc2oc(=O)c(C(=O)OCc3ccccc3)cc2c1	PLK1 PBD block inconclusive, Sfp PPTase inh 50µM, G9a block 28µM
COC(=O)c1nnn(CC(=O)Nc2cc(F)ccc2F)c1C(=O)OC	none (no result: PLK1 PBD block, Sfp PPTase inh)
Nc1nc(-c2ccc3c(c2)OCCO3)c(CC(=O)O)s1	none (no result: G9a block)
CCCCn1c(CCC(=O)O)nc2cc(S(=O)(=O)N(C)C)ccc21	none
COc1ccc(-c2cc(C(F)(F)F)nc(S(=O)(=O)CCCC(=O)Nc3cccc(O)c3)n2)cc1OC	none
Cc1cccc(NC(=O)C(C)SCc2nc3sc4c(c3c(=O)[nH]2)CCCC4)n1 (stereo unspecified)	G9a block 56µM (no result: Sfp PPTase inh)
COc1ccccc1CNC(=O)c1cccc(NC(=O)N2CCSc3ncccc32)c1	none (no result: PLK1 PBD block, Sfp PPTase inh)
c1nnc(NC2=NCCC2)s1	Sfp PPTase inh inconclusive, G9a block inconclusive, JMJD2A Tudor 8.9µM
COc1ccccc1OCC(=O)Nc1ccncc1	none
CC(=O)N1CCCc2cc(S(=O)(=O)N3CCCC(C(=O)Nc4cccc(Cl)c4C)C3)ccc21 (stereo unspecified)	none (no result: PLK1 PBD block, Sfp PPTase inh)
O=C(CN1CCN(C2CCCCC2)CC1)NCCC1=CCCCC1	Sfp PPTase inh 79µM, BAZ2B block 50µM, HP1b chromo inh inconclusive, JMJD2A Tudor 13µM (no result: G9a block)
Cc1ccc(C)c(SCC(=O)Nc2cccc(S(=O)(=O)N3CCOCC3)c2)c1	PLK1 PBD block inconclusive (no result: Sfp PPTase inh)
[O-][N+]1=C(c2cccs2)CN(O)C1	BAZ2B block inconclusive
COc1ccc(C(=O)Nc2nnc(C3=COCCO3)o2)cc1	BAZ2B block 16µM, JMJD2A Tudor 40µM
COC(=O)c1ccccc1OCCCCN1CC(C)OC(C)C1 (stereo unspecified)	Sfp PPTase inh inconclusive, G9a block 3.5µM, BAZ2B block 35µM, HP1b chromo inh inconclusive, JMJD2A Tudor 1.8µM
Cc1ccc(NC(=O)COC(=O)c2ccccc2Nc2ccccc2)cc1	none
CCOc1ccc(N2C(=O)/C(=C/c3ccccc3OCC(=O)OC)N(CC(=O)OC)C2=S)cc1	G9a block inconclusive
O=C(NC1CCCC1)c1sc(=S)n2c1[nH]c(=O)c1ccccc12	PLK1 PBD block inconclusive, G9a block inconclusive, BAZ2B block inconclusive, JMJD2A Tudor 89µM
